From PubChem BioAssay (NCI) come the findings set out here.

Each structure is given as a SMILES string. About 83,000 compounds went through this panel and 20% of them were active in at least one assay; those are over-represented in the sample as a whole.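 The test compound was applied at a single concentration to cells in 96-well plates for 48 hours, and percent growth was recorded.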 Unmarked numbers belong to inactive results. The source made the active and inactive calls. Rule for the calls: active = growth percent below 10; inactive = the rest.

The subject of the experiment is HCT-15 colon. In words: NCI-60 one-dose screen, 48 h (100 = growth as untreated, 0 = no growth, -100 = all killed). As to conditions: 10 µM unless noted.
Consider `Cc1ccc(NC(=O)N[C@@H](Cc2cc(F)cc(F)c2)C(=O)NC2C(=O)N3CCC[C@H]3C(=O)N3CCCC[C@H]3C(=O)N[C@@H](C)C(=O)N3C[C@H](C)C[C@H]3C(=O)O[C@H]2C)c(F)c1` (stereo not given in full), for which the growth is 14.1%.

Turning to `COc1ccc(/C=C/C(=O)c2nnn(-c3ccc(C(=O)O)cc3)c2C)cc1OC`, the growth was 89.6%.

With `O=C(Nc1cc(F)cc2cccnc12)c1cnc(N2CCOCC2)cn1`, the growth was 32.4%.

Turning to `Oc1ccccc1-c1nnc(SCc2ccc(O)c3ncccc23)o1`, the growth is 16.3%.

Take `COc1cc(/C=C2\SC(=O)NC2=O)ccc1OCC(=O)Nc1ccc(C(=O)/C=C/c2cc3ccccc3nc2Cl)cc1`: the growth was 89.7%.

With `Nc1nc(-c2cccc([N+](=O)[O-])c2)c(N=Nc2ccccc2Cl)s1`, the growth is 48.9%.

For `Oc1ccc(-c2nnc(SCc3ccc(O)c4ncccc34)o2)cc1`, the growth was 7.43% (active).

Turning to `C[C@H]1[C@H](C)CC[C@]2(COC(=O)c3cccnc3)CC[C@]3(C)C(=CC[C@@H]4[C@@]5(C)CCCNC(C)(C)[C@@H]5CC[C@]43C)[C@H]12`, the growth was 39.5%.

For the compound `O=c1[nH]c2cc(Cl)ccc2n1C1CCN(c2ccc3nnc(Cl)n3n2)CC1`, the growth is 96.5%.

In the case of `COc1ccc(N2CCN(C(=O)CSc3ccc(-c4nc5cc(C)c(C)cc5[nH]4)cn3)CC2)cc1`, the growth is 52.8%.

As to `Cc1cc(F)cc(NS(=O)(=O)c2ccc(-c3cnc(C4CC4)o3)cc2)c1`, the growth is 22.4%.

With `Oc1ccc(CSc2nnc(-c3ccncc3)o2)c2cccnc12`, the growth is 23%.

As to `O=C(COc1ccc(/C=C2\SC(=O)NC2=O)cc1)Nc1ccc(C(=O)/C=C/c2cc3ccccc3nc2Cl)cc1`, the growth is 76.8%.

`O=C(Nc1cccc(Cl)c1)Nc1nc2ccc([N+](=O)[O-])cc2s1`: the growth was 1.52% (active).

For the compound `Cn1cc(-c2nn3cc(-c4cccnc4)nc3s2)c2cc(F)ccc21`, the growth is 60%.

`COc1ccc(CCN2C(=O)/C(=C/c3nc(CO)cs3)SC2=S)cc1`: the growth is 51.2%.

As for `C/C(=N\NC(=S)Nc1ccc(Br)cc1)c1cc2ccccc2oc1=O`, the growth is 10%.

As to `O=C1[C@H]2Cc3c([nH]c4ccccc34)[C@@H](c3ccc(Cl)cc3)N2C(=O)CN1C1CCN(Cc2c(Cl)cccc2Cl)CC1`, the growth was 54.5%.

As for `O=C1[C@H]2Cc3c([nH]c4ccccc34)[C@@H](c3c(Cl)cccc3Cl)N2C(=O)CN1C1CCN(Cc2ccccc2)CC1`, the growth is 25.5%.

As to `Oc1ccccc1-c1nnc(SCc2ccc(O)c3ncccc23)n1-c1ccccc1`, the growth is 17.6%.

`CC1=C2C(=C[C@@](C)(COS(N)(=O)=O)[C@@H]2O)C(=O)[C@](C)(O)C12CC2`: the growth was 67.6%.

Regarding `CC1(COc2ccc3ncc(C#Cc4cncc(C(=O)Nc5cc(C(C)(C)C)on5)c4)n3n2)COC1`, the growth was 26%.

In the case of `NC(=S)N/N=C(/C=C/c1cn(-c2ccccc2)nc1-c1ccc(Cl)cc1)c1cc2ccccc2oc1=O`, the growth is 19.9%.

As to `O=C(/C=C1\C=CN(CCCCO)c2ccccc21)n1ccc2ccccc21`, the growth is 107%.

Regarding `Cc1cc(NS(=O)(=O)c2ccc(-c3cnc(C4CC4)o3)cc2)ccc1I`, the growth is 30.5%.

On to `Oc1ccc(CSc2nnc(-c3ccccc3)o2)c2cccnc12`, for which the growth is 10.6%.

Consider `CS(=O)(=O)c1ccc2c(c1)c1c(n2S(=O)(=O)c2ccc(Cl)cc2)CCCC1`, for which the growth is 24%.

On to `CN(C)C(=O)c1ccccc1-n1cnc2ccccc2c1=O`, for which the growth is 97.5%.

Turning to `C=C(C)C(=O)O[C@H]1C[C@@]2(C)OC(=CC2=O)[C@H](C)[C@H](O)[C@H]2OC(=O)C(=C)[C@@H]21`, the growth is 32.6%.

Turning to `O=C(Nc1cc(Cl)cc(Cl)c1)Nc1nc2ccc([N+](=O)[O-])cc2s1`, the growth is 2.76% (active).

For `C#C[C@]1(O)CC[C@H]2[C@@H]3CC=C4c5sc(Nc6ccc(OC)nc6)nc5CC[C@]4(C)[C@H]3CC[C@@]21C`, the growth is -66.4% (active).

In the case of `CCOc1ccc2nc(NC(=O)Nc3ccccc3C)sc2c1`, the growth is 27%.

Regarding `CN(c1ccc(Br)cc1)S(=O)(=O)c1ccc(-c2cnc(C3CC3)o2)cc1`, the growth was 17.7%.

For `CCNC(=NCCCN(C)C)N/C(N)=N/c1nc2ccccc2s1`, the growth was 77.4%.

Turning to `Cc1cc(Cl)cc(NS(=O)(=O)c2ccc(-c3cnc(C4CC4)o3)cc2)c1`, the growth was 21.8%.
